# Data from PubChem BioAssay (NCATS).
# Values joined by “and” are separate entries in the source; they are usually repeats but may differ in a detail not shown here. Equal entries are not always repeated. Records with an inconclusive call do not appear. Where a call stands in place of a potency, no number is given. Active and inactive are the calls of the source. Calls come from the whole dose curve; as a rule, active = well fitted curve in the direction sought with a large enough effect; inconclusive = small, poorly fitted or top-dose-only effect, or another doubt; inactive = no such curve, though single readings can be large; an effect the other way counts as inactive or inconclusive.
# Key:
# [1] = qHTS of pediatric cancer cell lines to identify multiple opportunities for drug repurposing: Primary screen for SJ-GBM2 cells (AID 1347091); note: potency is the fitted concentration of half-maximal effect
# Summary of the method: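 Eight- or eleven-point concentration series, 48 h treatment at 37 degrees C in growth media; readout CellTiter-Glo luminescence. Potency and efficacy were taken from the concentration-response curves.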
# [2] = qHTS of pediatric cancer cell lines to identify multiple opportunities for drug repurposing: Primary screen for NB-EBc1 cells (AID 1347095)
# Summary of the method: (§1)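 Primary screen of approved and investigational compounds on cells in growth media at 37 degrees C, 5% CO2. MIPE set at 11-point and NPC set at 8-point dilutions; viability scored by ATP-based luminescence at 48 hours.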
# [3] = qHTS of pediatric cancer cell lines to identify multiple opportunities for drug repurposing: Primary screen for SK-N-SH cells (AID 1347098); note: nearly all actives have a fitted effect of over 65% in size; note: potency is the fitted concentration of half-maximal effect
# Summary of the method: (§2)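 Cells (500-1,000/well) rested 5 h, then received compounds for 48 h; metabolically active cells were measured by CellTiter-Glo luminescence. Final concentrations spanned up to 46 µM (MIPE, 11-point) or 0.59 nM-46 µM (NPC, 8-point) in primary screens, 11-point in follow-ups.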
# [4] = qHTS of pediatric cancer cell lines to identify multiple opportunities for drug repurposing: Primary screen for NB1643 cells (AID 1347099); note: nearly all actives have a fitted effect of over 50% in size; note: potency is the fitted concentration of half-maximal effect
# Summary of the method: as §1
# [5] = qHTS of pediatric cancer cell lines to identify multiple opportunities for drug repurposing: Primary screen for BT-12 cells (AID 1347101); note: nearly all actives have a fitted effect of over 25% in size
# Summary of the method: as §2
# [6] = qHTS of pediatric cancer cell lines to identify multiple opportunities for drug repurposing: Primary screen for Rh18 cells (AID 1347102); note: nearly all actives have a fitted effect of over 65% in size
# Summary of the method: (§3)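 Cells (500-1,000/well) in growth media were settled 5 h at 37 degrees C, then given compounds for 48 h. Viability was read as CellTiter-Glo luminescence. Primary runs used MIPE at 11 points (0.78 nM-46 µM) and NPC at 8 points (0.59 nM-46 µM); follow-ups used 11 points.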
# [7] = qHTS of pediatric cancer cell lines to identify multiple opportunities for drug repurposing: Primary screen for OHS-50 cells (AID 1347103); note: nearly all actives have a fitted effect of over 40% in size; note: potency is the fitted concentration of half-maximal effect
# Summary of the method: as §2
# [8] = qHTS of pediatric cancer cell lines to identify multiple opportunities for drug repurposing: Primary screen for RD cells (AID 1347104); note: nearly all actives have a fitted effect of over 55% in size; note: potency is the fitted concentration of half-maximal effect
# Summary of the method: as §1
# [9] = qHTS of pediatric cancer cell lines to identify multiple opportunities for drug repurposing: Primary screen for MG 63 (6-TG R) cells (AID 1347105); note: nearly all actives have a fitted effect of over 50% in size; note: potency is the fitted concentration of half-maximal effect
# Summary of the method: as §1
# [10] = qHTS of pediatric cancer cell lines to identify multiple opportunities for drug repurposing: Primary screen for SK-N-MC cells (AID 1347093); note: potency is the fitted concentration of half-maximal effect
# Summary of the method: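 Metabolically active cells were quantified by ATP-dependent luminescence (CellTiter-Glo, 15 min at room temperature) following 48 h treatment. Cells had been plated at 500-1,000 per well and settled for 5 h beforehand.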
# [11] = qHTS of pediatric cancer cell lines to identify multiple opportunities for drug repurposing: Primary screen for LAN-5 cells (AID 1347100); note: potency is the fitted concentration of half-maximal effect
# Summary of the method: as §3
# [12] = qHTS of pediatric cancer cell lines to identify multiple opportunities for drug repurposing: Confirmatory screen for A673 cells (AID 1347110);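 note: cells exposed to compound for 48 h before the viability read; nearly all actives have a fitted effect of over 65% in size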; note: potency is the fitted concentration of half-maximal effect
# Summary of the method: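 Viability was read as ATP luminescence (CellTiter-Glo) after 48 h of compound exposure at 37 C in A673 cells seeded at 500-1,000/well. Titrations reached 46 uM final, with 11 points in the confirmatory screen. Concentration-response curves were fitted directly.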
# [13] = qHTS of pediatric cancer cell lines to identify multiple opportunities for drug repurposing: Primary screen for Saos-2 cells (AID 1347097); note: nearly all actives have a fitted effect of over 40% in size; note: potency is the fitted concentration of half-maximal effect
# Summary of the method: as §1
# [14] = qHTS of pediatric cancer cell lines to identify multiple opportunities for drug repurposing: Primary screen for control Hh wild type fibroblast cells (AID 1347106);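 note: series mostly up to about 46 µM; a drop in luminescence marks cytotoxicity and a rise apparent proliferation; nearly all actives have a fitted effect of over 55% in size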
# Summary of the method: as §3
# [15] = qHTS of pediatric cancer cell lines to identify multiple opportunities for drug repurposing: Primary screen for Rh30 cells (AID 1347107); note: series mostly up to about 46 µM; nearly all actives have a fitted effect of over 75% in size
# Summary of the method: as §3
# [16] = qHTS of pediatric cancer cell lines to identify multiple opportunities for drug repurposing: Primary screen for Rh41 cells (AID 1347108);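 note: series mostly up to about 46 µM; luminescence drop marks cytotoxic hits; nearly all actives have a fitted effect of over 70% in size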
# Summary of the method: as §1
# [17] = qHTS of pediatric cancer cell lines to identify multiple opportunities for drug repurposing: Primary screen for A673 cells (AID 1347092); note: potency is the fitted concentration of half-maximal effect; nearly all actives have a fitted effect of over 45% in size
# Summary of the method: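 Cell viability of A673 measured by CellTiter-Glo ATP luminescence after 48 hours compound exposure. Dilution series spanned 0.78 nM to 46 µM (MIPE, 11-point) or 0.59 nM to 46 µM (NPC, 8-point); bortezomib 2.3 uM positive control.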
# [18] = qHTS of pediatric cancer cell lines to identify multiple opportunities for drug repurposing: Primary screen for BT-37 cells (AID 1347094); note: potency is the fitted concentration of half-maximal effect
# Summary of the method: as §1
# [19] = qHTS of pediatric cancer cell lines to identify multiple opportunities for drug repurposing: Primary screen for U-2 OS cells (AID 1347096); note: nearly all actives have a fitted effect of over 50% in size
# Summary of the method: as §3
# [20] = qHTS of pediatric cancer cell lines to identify multiple opportunities for drug repurposing: Confirmatory screen for NB1643 cells (AID 1347109); note: nearly all actives have a fitted effect of over 45% in size
# Summary of the method: as §3
Compound,Potency [1],Potency [2],Potency [3],Potency [4],Potency [5],Potency [6],Potency [7],Potency [8],Potency [9],Potency [10],Potency [11],Potency [12],Potency [13],Potency [14],Potency [15],Potency [16],Potency [17],Potency [18],Potency [19],Potency [20]
CCOc1cc(C(=O)Nc2ccc(Cl)c(-c3nc4ccccc4[nH]3)c2)cc(OCC)c1OCC,inactive,inactive,5.41 µM (active),11.8 µM (active),inactive,inactive,inactive,2.96 µM (active),inactive,–,–,–,–,–,–,–,–,–,–,–
CCCS(=O)(=O)Nc1ccc(F)c(C(=O)c2c[nH]c3ncc(-c4ccc(Cl)cc4)cc23)c1F,18.7 µM (active),–,4.82 µM (active),3.32 µM (active),–,–,6.85 µM (active),18.7 µM (active),14.8 µM (active),10.5 µM (active),20.9 µM (active),16.5 µM (active),–,–,–,–,–,–,–,–
CN(C)c1ccc(Nc2nc(N)n(C(=O)c3c(F)cccc3F)n2)cc1,16.6 µM (active),–,3.83 µM (active),11.8 µM (active),–,inactive,–,–,18.7 µM (active),0.469 µM (active),0.833 µM (active),–,16.6 µM (active),inactive,inactive,inactive,–,–,–,–
S=C(NCc1ccc2c(c1)OCO2)N1CCN(c2ncnc3c2oc2ccccc23)CC1,inactive,–,inactive,8.55 µM (active),–,–,1.98 µM (active),–,inactive,4.29 µM (active),30.3 µM (active),–,–,inactive,inactive,–,–,–,–,–
Cc1cc(-c2ccc(CC(=O)Nc3ccc(-c4cccnc4)cc3)cc2)ccn1,–,–,–,–,–,inactive,–,–,inactive,9.35 µM (active),–,–,–,inactive,–,–,23.5 µM (active),inactive,–,–
Cc1n[nH]c(C)c1Cc1sc2c(c1C(=O)N1C[C@H](O)CO1)c(=O)n(C)c(=O)n2CC(C)C,inactive,inactive,inactive,1.05 µM (active),inactive,inactive,inactive,inactive,inactive,–,–,–,–,inactive,inactive,–,–,inactive,inactive,–
Cc1c(C)c2c(c(C)c1O)CCC(C)(COc1ccc(CC3SC(=O)NC3=O)cc1)O2 (stereo not drawn),inactive,inactive,inactive,inactive,–,inactive,inactive,inactive,inactive,–,inactive,inactive,inactive,inactive,inactive,inactive,–,inactive,inactive,inactive
Nc1nc2ccc(OC(F)(F)F)cc2s1,21.1 µM (active),inactive,inactive,inactive,–,inactive,–,inactive,inactive,–,–,18.5 µM (active),–,inactive,inactive,inactive,–,–,inactive,–
CNC(=O)c1ccc(C)c(-n2c(C)cc(OCc3ccc(F)cc3F)c(Br)c2=O)c1,inactive,–,inactive,–,–,–,24.3 µM (active),inactive,–,–,20.9 µM (active),–,–,inactive,–,–,–,inactive,inactive,–
N=c1nc(N2CCCCC2)cc(N)n1O,inactive,inactive,inactive,inactive,inactive,inactive,inactive,–,inactive,–,inactive,–,inactive,inactive,inactive,inactive,–,inactive,inactive,–
CNCc1ccc(-c2[nH]c3cc(F)cc4c3c2CCNC4=O)cc1,inactive,–,–,–,inactive,inactive,inactive,–,inactive,–,–,0.147 µM (active),inactive,inactive,inactive,inactive,–,–,inactive,–
Cn1cnc([N+](=O)[O-])c1Sc1ncnc2nc[nH]c12,–,–,–,12.1 µM (active),–,inactive,1.4 µM (active) and 3.47 µM (active) and 3.06 µM (active),inactive,inactive,inactive,6.79 µM (active) and 5.26 µM (active),1.89 µM (active),inactive,inactive,inactive,–,762 nM (active) and 1.06 µM (active) and 1.18 µM (active),994 nM (active) and 1.38 µM (active) and 1.53 µM (active),–,–
